# Results reported in the supplement of paper PMC10849652.
# About 8,800 targets were measured; listed, in parts, are those with a hit and a random draw of the rest. About 0.5% of all pairs of compound and target were hits. Values without a mark were called inactive.
# How the values were obtained:
# Assay in all cases: log2 fold change, soluble protein after heating vs DMSO (PISA); higher = thermal stabilisation; K562 lysate, 10 uM; active = over 0.2 and 3.5 SD of the protein, either way, in both replicates (recomputed)
# nilotinib = compound: Cc1cn(-c2cc(NC(=O)c3ccc(C)c(Nc4nccc(-c5cccnc5)n4)c3)cc(C(F)(F)F)c2)cn1 [nilotinib]
# Outline: (§1)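 Pellets of K562 cells were dounce-homogenised in PBS pH 7.4 with 1 mM MgCl2, and the crude extract was held at 1 mg/mL protein for a 30 min treatment with 10 μM compound. Aliquots were heated for 3 min over 48°C-58°C and pooled before NP-40 was added to 0.5% at 4°C. The supernatant from 21,000xg for 90 min was quantified by TMTpro 16plex LC-MS/MS with channel sums equalised. Values are reported from duplicates as log-two fold change in thermal stability relative to solvent controls.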
# [1] = compound: Cc1nc(Nc2n[nH]c3c2CN(C(=O)N[C@H](CN(C)C)c2ccccc2)C3(C)C)c2sccc2n1
# Outline: as §1
# dasatinib = compound: Cc1nc(Nc2ncc(C(=O)Nc3c(C)cccc3Cl)s2)cc(N2CCN(CCO)CC2)n1 [dasatinib]
# Outline: as §1
# [2] = compound: Cc1ncc(-c2ccnc(Nc3ccc(S(C)(=O)=O)cc3)n2)n1C(C)C
# Outline: as §1
# [3] = compound: Cn1cc(-c2ccc3c(c2)CCN3C(=O)Cc2cccc(C(F)(F)F)c2)c2c(N)ncnc21
# Outline: as §1
# quisinostat = compound: Cn1cc(CNCC2CCN(c3ncc(C(=O)NO)cn3)CC2)c2ccccc21 [quisinostat]
# Outline: as §1
# tipifarnib = compound: Cn1cncc1[C@@](N)(c1ccc(Cl)cc1)c1ccc2c(c1)c(-c1cccc(Cl)c1)cc(=O)n2C [tipifarnib]
# Outline: as §1
# [4] = compound: NC(=O)Nc1cc(-c2cccc(F)c2)sc1C(=O)N[C@H]1CCCNC1
# Outline: as §1
# [5] = compound: NC(=O)c1cnc(N[C@@H]2CCCC[C@@H]2N)nc1Nc1cccc(-n2nccn2)c1
# Outline: as §1
# [6] = compound: NC1(c2ccc(-c3nc4ccn5c(=O)[nH]nc5c4cc3-c3ccccc3)cc2)CCC1
# Outline: as §1
# [7] = compound: NCC(=O)Nc1ccc(-n2nc(C(F)(F)F)cc2-c2ccc3c(ccc4ccccc43)c2)cc1
# Outline: as §1
# vorinostat = compound: O=C(CCCCCCC(=O)Nc1ccccc1)NO [vorinostat]
# Outline: as §1
# silmitasertib = compound: O=C(O)c1ccc2c(c1)nc(Nc1cccc(Cl)c1)c1ccncc12 [silmitasertib]
# Outline: as §1
# [8] = compound: O=C1NC(=O)C(c2cnc3ccccn23)=C1c1cn2c3c(cc(F)cc13)CN(C(=O)N1CCCCC1)CC2
# Outline: as §1
# entospletinib = compound: c1cn2cc(-c3ccc4cn[nH]c4c3)nc(Nc3ccc(N4CCOCC4)cc3)c2n1 [entospletinib]
# Outline: as §1
# Sequence of UniProt Q8TDX7 (Q8TDX7 whole entry, looked up): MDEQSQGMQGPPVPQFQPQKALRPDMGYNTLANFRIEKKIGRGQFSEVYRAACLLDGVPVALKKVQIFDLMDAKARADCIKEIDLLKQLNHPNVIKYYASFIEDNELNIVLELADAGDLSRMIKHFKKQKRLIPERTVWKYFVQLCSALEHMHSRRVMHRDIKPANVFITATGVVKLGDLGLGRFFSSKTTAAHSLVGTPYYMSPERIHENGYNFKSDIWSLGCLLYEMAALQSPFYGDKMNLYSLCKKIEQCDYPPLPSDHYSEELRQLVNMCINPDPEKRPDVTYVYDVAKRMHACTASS
# Sequence of UniProt Q9UFN0 (Q9UFN0 whole entry, looked up): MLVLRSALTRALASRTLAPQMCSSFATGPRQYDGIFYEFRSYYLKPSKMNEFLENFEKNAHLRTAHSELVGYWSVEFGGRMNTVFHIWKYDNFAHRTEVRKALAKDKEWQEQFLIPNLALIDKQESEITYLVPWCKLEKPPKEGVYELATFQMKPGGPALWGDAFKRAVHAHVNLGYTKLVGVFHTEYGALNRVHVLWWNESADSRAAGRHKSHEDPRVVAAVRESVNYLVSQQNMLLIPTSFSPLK
# Sequence of UniProt Q86UW6 (Q86UW6 whole entry, looked up): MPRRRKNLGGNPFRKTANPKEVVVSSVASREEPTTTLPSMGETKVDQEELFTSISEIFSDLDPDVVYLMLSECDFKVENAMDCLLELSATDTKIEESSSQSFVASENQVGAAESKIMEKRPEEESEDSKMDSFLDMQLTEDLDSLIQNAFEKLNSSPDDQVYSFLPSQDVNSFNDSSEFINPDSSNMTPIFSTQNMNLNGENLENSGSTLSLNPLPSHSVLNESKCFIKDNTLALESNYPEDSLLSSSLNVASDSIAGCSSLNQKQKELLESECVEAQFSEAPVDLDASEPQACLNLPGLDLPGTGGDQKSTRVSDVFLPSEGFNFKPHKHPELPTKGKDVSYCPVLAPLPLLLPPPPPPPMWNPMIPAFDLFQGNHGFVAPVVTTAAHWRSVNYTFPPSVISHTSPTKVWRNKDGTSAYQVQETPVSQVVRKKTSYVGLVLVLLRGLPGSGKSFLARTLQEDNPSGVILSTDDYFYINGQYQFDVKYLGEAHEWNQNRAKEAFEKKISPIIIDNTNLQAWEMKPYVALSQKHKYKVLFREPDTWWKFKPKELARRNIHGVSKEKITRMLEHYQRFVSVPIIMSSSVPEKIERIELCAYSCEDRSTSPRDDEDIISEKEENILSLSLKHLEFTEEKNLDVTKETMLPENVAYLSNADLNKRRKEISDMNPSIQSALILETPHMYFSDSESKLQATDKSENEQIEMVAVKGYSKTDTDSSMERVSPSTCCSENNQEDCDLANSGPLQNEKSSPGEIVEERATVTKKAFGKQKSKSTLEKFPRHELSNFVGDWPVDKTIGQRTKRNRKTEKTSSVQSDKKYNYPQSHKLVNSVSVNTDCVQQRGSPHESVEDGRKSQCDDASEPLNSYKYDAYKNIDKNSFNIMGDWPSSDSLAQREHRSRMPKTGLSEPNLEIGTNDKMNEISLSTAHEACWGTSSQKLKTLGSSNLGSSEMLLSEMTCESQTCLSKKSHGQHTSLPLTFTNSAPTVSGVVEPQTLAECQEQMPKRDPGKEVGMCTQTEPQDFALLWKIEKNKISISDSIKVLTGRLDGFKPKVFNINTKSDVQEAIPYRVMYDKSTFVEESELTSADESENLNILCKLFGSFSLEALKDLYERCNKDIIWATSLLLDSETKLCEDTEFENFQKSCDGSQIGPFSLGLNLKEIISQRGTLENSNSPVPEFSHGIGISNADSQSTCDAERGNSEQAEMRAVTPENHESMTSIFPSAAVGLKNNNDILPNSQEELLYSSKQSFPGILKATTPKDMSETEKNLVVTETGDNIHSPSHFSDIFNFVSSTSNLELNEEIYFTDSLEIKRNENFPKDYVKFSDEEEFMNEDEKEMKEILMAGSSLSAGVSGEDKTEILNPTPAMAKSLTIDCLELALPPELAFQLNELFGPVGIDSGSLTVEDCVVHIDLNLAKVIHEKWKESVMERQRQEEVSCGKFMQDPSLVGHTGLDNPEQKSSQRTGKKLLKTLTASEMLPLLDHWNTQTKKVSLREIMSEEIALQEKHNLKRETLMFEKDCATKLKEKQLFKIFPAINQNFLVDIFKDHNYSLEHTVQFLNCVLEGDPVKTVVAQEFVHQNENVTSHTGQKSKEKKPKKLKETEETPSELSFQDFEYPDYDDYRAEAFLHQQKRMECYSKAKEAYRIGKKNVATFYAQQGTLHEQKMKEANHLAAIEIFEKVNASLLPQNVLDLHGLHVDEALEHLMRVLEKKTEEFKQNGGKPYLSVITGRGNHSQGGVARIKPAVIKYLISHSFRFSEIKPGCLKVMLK
# Sequence of UniProt Q9Y6C9 (Q9Y6C9 whole entry, looked up): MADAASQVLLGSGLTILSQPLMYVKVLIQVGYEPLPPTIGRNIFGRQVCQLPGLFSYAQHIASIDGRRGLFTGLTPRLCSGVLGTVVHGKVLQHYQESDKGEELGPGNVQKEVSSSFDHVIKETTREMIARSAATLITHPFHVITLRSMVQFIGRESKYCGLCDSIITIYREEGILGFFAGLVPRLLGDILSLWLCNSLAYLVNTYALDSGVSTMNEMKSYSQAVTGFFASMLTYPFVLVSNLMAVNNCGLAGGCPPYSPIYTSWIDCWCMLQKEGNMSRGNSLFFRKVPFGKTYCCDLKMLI
# Sequence of UniProt Q9Y5A7 (Q9Y5A7 whole entry, looked up): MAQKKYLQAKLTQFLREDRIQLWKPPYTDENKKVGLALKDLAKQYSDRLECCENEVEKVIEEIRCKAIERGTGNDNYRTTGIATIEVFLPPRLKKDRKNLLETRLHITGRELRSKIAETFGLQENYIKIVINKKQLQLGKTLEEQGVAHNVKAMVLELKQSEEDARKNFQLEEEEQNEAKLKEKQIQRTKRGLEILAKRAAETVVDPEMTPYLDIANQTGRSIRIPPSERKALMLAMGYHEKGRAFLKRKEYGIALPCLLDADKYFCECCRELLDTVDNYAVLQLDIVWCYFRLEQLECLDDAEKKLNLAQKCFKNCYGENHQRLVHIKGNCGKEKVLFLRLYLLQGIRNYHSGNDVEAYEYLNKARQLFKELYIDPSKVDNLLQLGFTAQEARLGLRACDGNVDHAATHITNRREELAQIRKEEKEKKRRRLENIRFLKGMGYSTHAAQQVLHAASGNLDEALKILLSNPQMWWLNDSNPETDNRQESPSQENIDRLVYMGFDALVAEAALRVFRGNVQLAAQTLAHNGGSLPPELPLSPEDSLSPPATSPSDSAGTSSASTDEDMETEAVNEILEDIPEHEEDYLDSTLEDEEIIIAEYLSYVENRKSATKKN
# Sequence of UniProt P80303 (P80303 whole entry, looked up): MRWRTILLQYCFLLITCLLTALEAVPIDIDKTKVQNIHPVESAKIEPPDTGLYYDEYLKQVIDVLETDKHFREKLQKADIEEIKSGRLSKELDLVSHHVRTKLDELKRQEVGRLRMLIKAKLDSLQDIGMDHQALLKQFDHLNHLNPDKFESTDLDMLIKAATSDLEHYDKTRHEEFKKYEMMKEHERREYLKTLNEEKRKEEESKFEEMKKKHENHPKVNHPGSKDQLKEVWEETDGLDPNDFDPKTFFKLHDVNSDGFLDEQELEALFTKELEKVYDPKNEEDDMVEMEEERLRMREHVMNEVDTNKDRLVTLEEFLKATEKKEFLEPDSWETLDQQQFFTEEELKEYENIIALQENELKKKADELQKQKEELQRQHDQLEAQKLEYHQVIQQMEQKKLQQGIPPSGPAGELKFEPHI
# Sequence of UniProt Q8N1F7 (Q8N1F7 whole entry, looked up): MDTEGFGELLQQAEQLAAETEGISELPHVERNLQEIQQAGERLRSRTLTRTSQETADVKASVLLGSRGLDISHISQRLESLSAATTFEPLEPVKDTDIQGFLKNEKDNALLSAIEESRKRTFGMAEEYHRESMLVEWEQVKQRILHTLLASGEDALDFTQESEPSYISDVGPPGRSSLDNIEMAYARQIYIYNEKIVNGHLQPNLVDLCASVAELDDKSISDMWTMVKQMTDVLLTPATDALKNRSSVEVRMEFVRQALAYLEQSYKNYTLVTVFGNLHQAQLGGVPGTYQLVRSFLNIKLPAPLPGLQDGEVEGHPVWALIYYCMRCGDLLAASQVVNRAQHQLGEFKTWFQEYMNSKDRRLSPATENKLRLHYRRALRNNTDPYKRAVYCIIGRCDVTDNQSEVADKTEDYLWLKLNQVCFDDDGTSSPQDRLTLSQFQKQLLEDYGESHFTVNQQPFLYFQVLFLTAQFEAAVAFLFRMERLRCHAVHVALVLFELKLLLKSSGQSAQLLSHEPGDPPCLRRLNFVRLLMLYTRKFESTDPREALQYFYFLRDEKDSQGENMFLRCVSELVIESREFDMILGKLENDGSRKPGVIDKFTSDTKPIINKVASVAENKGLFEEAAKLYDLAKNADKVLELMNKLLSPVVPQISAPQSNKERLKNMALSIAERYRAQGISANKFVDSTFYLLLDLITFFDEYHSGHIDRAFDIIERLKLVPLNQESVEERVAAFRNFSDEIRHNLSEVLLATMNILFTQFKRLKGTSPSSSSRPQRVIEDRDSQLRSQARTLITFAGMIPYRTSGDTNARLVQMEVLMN
# Sequence of UniProt Q9BXS6 (Q9BXS6 whole entry, looked up): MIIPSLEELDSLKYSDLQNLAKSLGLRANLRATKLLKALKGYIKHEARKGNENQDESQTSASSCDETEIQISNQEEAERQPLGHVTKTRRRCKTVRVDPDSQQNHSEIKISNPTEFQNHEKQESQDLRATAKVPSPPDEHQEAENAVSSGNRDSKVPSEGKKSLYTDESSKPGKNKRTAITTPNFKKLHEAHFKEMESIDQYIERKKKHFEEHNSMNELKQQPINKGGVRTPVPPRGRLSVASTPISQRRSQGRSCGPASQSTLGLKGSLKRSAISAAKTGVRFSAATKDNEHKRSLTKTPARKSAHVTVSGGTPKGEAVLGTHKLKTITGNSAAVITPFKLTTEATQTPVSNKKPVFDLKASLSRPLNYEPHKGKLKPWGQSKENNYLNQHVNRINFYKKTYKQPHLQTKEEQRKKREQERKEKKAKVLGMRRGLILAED
Target,log2 fold change (nilotinib),log2 fold change [1],log2 fold change (dasatinib),log2 fold change [2],log2 fold change [3],log2 fold change (quisinostat),log2 fold change (tipifarnib),log2 fold change [4],log2 fold change [5],log2 fold change [6],log2 fold change [7],log2 fold change (vorinostat),log2 fold change (silmitasertib),log2 fold change [8],log2 fold change (entospletinib)
NUB1 (UniProt Q9Y5A7),-0.021,0.025,-0.03,0.028,0.014,0.035,0.003,0.018,0.004,-0.002,-0.004,-0.333 (active),-0.027,0.031,0.001
MTOR (UniProt P42345),0.007,-0.022,-0.064,0.001,0.039,-0.067,0.015,0.04,0.017,-0.033,-0.035,-0.305 (active),0.146,-0.013,-0.024
MTCH2 (UniProt Q9Y6C9),0.044,-0.005,0,-0.014,-0.024,-0.104,0.018,0,-0.027,0.001,-0.016,-0.432 (active),-0.001,-0.075,0.026
NIT2 (UniProt Q9NQR4),-0.011,0.001,-0.03,-0.021,-0.027,0.004,0.019,0.021,-0.016,-0.023,-0.001,0.346 (active),-0.001,-0.007,0.004
MYCBP2 (UniProt O75592),0.028,-0.013,-0.038,-0.013,0.015,-0.116,-0.008,0.019,0.012,-0.013,0.031,-0.223 (active),-0.002,0.007,-0.002
ORC3 isoform 2 (UniProt Q9UBD5),-0.014,0,-0.084,-0.014,-0.012,-0.038,-0.014,0.099,0.027,-0.079,-0.012,-0.409 (active),0.023,0.052,0.013
NAA30 (UniProt Q147X3),-0.036,0.019,-0.042,0.059,-0.005,0.032,-0.097,0.001,-0.018,0.041,-0.019,-0.235 (active),0.047,0.009,-0.003
MXRA7 (UniProt P84157),-0.307,0,0.03,-0.202,-0.034,-0.069,-0.006,0.1,-0.078,-0.003,0.118,0.262,-0.102,0.099,0.021
NUCB2 (UniProt P80303),-0.016,0.015,0.007,-0.019,-0.009,0.016,0.011,-0.003,-0.001,0.014,0,0.133,-0.026,-0.007,-0.008
NCOR1 (UniProt O75376),0.006,0.012,-0.031,-0.019,0.008,-0.064,-0.046,0.021,0.029,0.003,0.021,-0.239 (active),-0.035,0.014,-0.01
NUMB (UniProt P49757),-0.03,-0.024,-0.072,-0.008,0.001,-0.02,0.001,-0.029,-0.026,0.003,0,-0.315 (active),-0.014,-0.066,0
NEK7 (UniProt Q8TDX7),0.003,0.016,-0.03,0.045,0.168,-0.018,-0.006,0.033,0.018,0.01,-0.037,-0.338 (active),0.105,0.003,0.012
NIPSNAP3A (UniProt Q9UFN0),0.001,0.016,0.028,0.008,-0.054,-0.053,0.015,0.007,-0.052,-0.025,0.03,0.136,-0.061,0.017,-0.021
NUP93 (UniProt Q8N1F7),-0.02,0.001,-0.098,-0.006,0.031,0.037,-0.04,0.021,0.018,-0.005,-0.011,-0.242 (active),0.067,0.015,0.022
NUSAP1 (UniProt Q9BXS6),-0.001,0.004,0.045,-0.009,-0.047,0.038,-0.016,-0.024,0.002,-0.055,0.01,0.101,-0.036,-0.003,-0.001
N4BP2 (UniProt Q86UW6),0.026,0.036,-0.024,-0.043,0.061,-0.001,-0.061,0.037,-0.018,-0.048,-0.075,-0.369 (active),-0.004,-0.001,-0.029
NCK1 (UniProt P16333),-0.071,0.015,-0.005,-0.037,-0.015,-0.053,0.018,0.029,0.001,0.008,0.048,-0.281 (active),0.01,-0.014,0.019
MRPL51 (UniProt Q4U2R6),-0.029,-0.006,-0.056,-0.054,-0.055,0.27 (active),-0.003,0.055,-0.003,0.024,-0.03,-0.067,-0.054,0.121,0.003
NIPBL (UniProt Q6KC79),0.06,-0.002,-0.037,0.019,0.091,-0.043,0.014,0.02,0.003,0.018,-0.024,-0.357 (active),0.101,-0.005,0.071
NONO (UniProt Q15233),-0.007,-0.011,-0.047,0.007,0.012,-0.004,-0.007,0.022,0.008,-0.013,0.013,-0.355 (active),0.027,-0.007,0
